FBW7 act: FBW7 E3 ligase activators, primary screen, biochemical, AlphaScreen, human; hit rate 0.13% among 650,000; AID 1259310, 2017; normalized activity (activation), % at 26.1 µM; AlphaScreen FBW7–phospho-cyclin E peptide binding, activator screen; F-box/WD repeat-containing protein 7 (Homo sapiens), Q969H0; in the data active = normalized activity above about 1.9%;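 also: purified mutant Fbw7 with reduced substrate affinity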
MITF primary: MITF inhibitors, primary screen, biochemical, AlphaScreen, human; Microphthalmia-associated transcription factor (Homo sapiens), O75030; AlphaScreen MITF homodimerization, bead proximity signal; inhibition, % at 2.6 µM; hit rate 0.91% among 650,000; in the data active = inhibition above about 50%;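 also: 0% = vehicle wells with protein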
GPR151 ag: activators of human GPR151, primary screen, cell-based, PathHunter beta-arrestin, luminescence; G-protein coupled receptor 151 (Homo sapiens), Q8TDV0; PathHunter beta-arrestin GPR151 cells; activation, % at 11.2 µM; hit rate 1% among 650,000; AID 1508602, 2020; in the data active = activation above about 4.9%;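 also: 0% = median of compound wells and 100% = cells with positive control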
Target sequence (Q8TDV0 whole entry, looked up): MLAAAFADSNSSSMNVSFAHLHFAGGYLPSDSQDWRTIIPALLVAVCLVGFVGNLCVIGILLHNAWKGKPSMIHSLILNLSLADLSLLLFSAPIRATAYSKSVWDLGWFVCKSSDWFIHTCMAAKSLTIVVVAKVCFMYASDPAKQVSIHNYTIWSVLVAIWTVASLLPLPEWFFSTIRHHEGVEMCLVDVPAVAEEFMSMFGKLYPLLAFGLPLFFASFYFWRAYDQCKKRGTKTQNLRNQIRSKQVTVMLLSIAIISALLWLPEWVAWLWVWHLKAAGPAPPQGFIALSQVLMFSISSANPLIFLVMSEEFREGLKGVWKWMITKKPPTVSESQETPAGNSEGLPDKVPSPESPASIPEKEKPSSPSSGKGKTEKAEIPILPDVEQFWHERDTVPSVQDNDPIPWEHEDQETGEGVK
TEAD-YAP inh: TEAD-YAP interaction inhibition, primary screen, TEAD-YAP interaction inhibitor project, luminescence, HEK-TIYL cells | TEAD-Gal4/YAP UAS-luciferase luminescence | inhibition, % at 9.12 µM | hit rate 1.4% among 640,000 | AID 1259422, 2018; in the data active = inhibition above about 32%;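 also: 0% = median of test compound wells and 100% = reference inhibitor wells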
GPR151 conf act: GPR151 activators, triplicate retest, confirmation, cell-based, PathHunter beta-arrestin, luminescence; GPR151 PathHunter beta-arrestin cells, 90 min; % of EA-reagent control over plate median; 6,700 tested, under 10 active; shares compounds with GPR151 ag; activation, % at 11.2 µM; AID 1508609, 2020;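 active = mean percent activation across replicates above the confirmation screen cutoff of 4.91%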
GPR119 ag: GPR119 activators in beta-arrestin cells, counter-screen for GPR151 activator project, cell-based, PathHunter beta-arrestin, luminescence, triplicate | shares compounds with GPR151 ag | 90 min; 0 = compound-well median, 100 = enzyme-acceptor control | activation, % at 11.2 µM | hit rate 0.3% among 6,700 | AID 1508611, 2020;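 active = mean percent activation in the counterscreen above 29.09%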;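 also: counterscreen on off-target GPR119 to flag nonselective hits from the GPR151 activator screen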
* = called active by the depositor; . = no result shown; ! = a repeat was not active. In the library only some 3.5% were active in any assay of this set; here they are far more common.

SMILES | FBW7 act | MITF primary | GPR151 ag | TEAD-YAP inh | GPR151 conf act | GPR119 ag
CC(C)CCOc1ccc(/C=N/n2cnnc2)cc1 | 0 | -1 | 0 | 1 | . | .
CN1C(=O)CC(CC(=O)N2CCC(c3ccccc3Cl)C2)(c2cccc(F)c2)C1=O (stereo unspecified) | 0 | -2 | 1 | -12 | . | .
O=C(Nc1ccc2[nH]ncc2c1)[C@@H]1C[C@@H](O)CN1C(=O)Cc1ccc(Br)cc1 | 0 | 9 | -1 | 0 | . | .
CC(C)CC(NC(=O)C(C)NC(=O)CNC(=O)C(NC=O)C(C)C)C(=O)NC(C)C(=O)NC(C(=O)NC(C(=O)NC(C(=O)NC(Cc1c[nH]c2ccccc12)C(=O)NC(CC(C)C)C(=O)NC(Cc1c[nH]c2ccccc12)C(=O)NC(CC(C)C)C(=O)NC(Cc1c[nH]c2ccccc12)C(=O)NC(CC(C)C)C(=O)NC(Cc1c[nH]c2ccccc12)C(=O)NCCO)C(C)C)C(C)C)C(C)C (stereo unspecified) | 0 | -5 | 24* | 84* | 14* | 113*
CCOc1ccccc1/C=C1\Oc2c(ccc(O)c2CN2CCN(CCO)CC2)C1=O | 0 | 2 | 6.8* | 1 | 0 | 6
COc1ccc(S(=O)(=O)NC(N)=NCCc2c(C)[nH]c3ccc(F)cc23)cc1OC | 0 | -4 | 0 | -5 | . | .
CCOC(=O)CSc1ccc(C(=O)OCC)cc1[N+](=O)[O-] | 0 | 3 | -2 | 9 | . | .
CC(c1ccccc1)N1C(=O)CC(Nc2ccc(N3CCOCC3)cc2)C1=O (stereo unspecified) | -1 | 8 | 7.2* | 1 | 0 | 13
Cc1ccc(NC(=O)CS(=O)(=O)c2ccccc2)cc1 | 0 | 5 | 6.1* | -7 | 0 | 10
COC(=O)c1sc2cc([N+](=O)[O-])cc(Sc3ccccc3)c2c1-n1cccc1 | 0 | -11 | 5.7* | -14 | 0 | -8
Cc1ccc(N2C(=O)CC(Nc3ccc(F)cc3)C2=O)c(Br)c1 (stereo unspecified) | 0 | -19 | 15* | 8 | 0 | 0
O=C(CCc1nnc(COc2ccccc2)o1)NC1CCCC1 | 0 | 1 | 1 | -51 | . | .
FC(F)(F)c1cc(-c2ccccc2)n(-c2cc(N3CCCCC3)ncn2)n1 | 0 | 3 | 5.4* | 0 | 0 | -8
CC(=O)N1CCN(Cc2ccc3c(c2)CN(C(=O)c2cc(Cl)ccc2F)CCO3)CC1 | 1 | 16 | 0 | 2 | . | .
N#Cc1ccc(C(=O)NCc2nc(-c3ccncc3)n[nH]2)cc1 | 0 | 15 | 5.3* | 8 | 0 | -1
CC1CN(c2nc3c(c(=O)[nH]2)CCN(Cc2c(O)ccc4ccccc24)C3)CC(C)O1 (stereo unspecified) | 0 | 9 | 5.2* | 4 | 1 | 1
CCCc1cc(=O)[nH]c(SCC(=O)Nc2cc3c(cc2C(C)=O)OCO3)n1 | 0 | -7 | 6.3* | -4 | 0 | -4
CN1C(=O)[C@H]2CN(C(=O)Oc3ccc(F)cc3)CCN2C(=O)[C@@H]1Cc1ccccc1 | 0 | -2 | 0 | -2 | . | .
CSc1ncc(Cl)c(C(=O)Nc2ccc(C)c(C)c2)n1 | 0 | -3 | 9.9* | -3 | 0 | -8
O=C1NC(=S)NC(=O)C1=Cc1cn(-c2ccccc2)nc1-c1ccc2c(c1)OCCO2 | 0 | 5 | 0 | -67 | . | .
CCc1ccc(/C=N\NC(=O)Cn2cnc3ccccc32)cc1 | 0 | 3 | 0 | 7 | . | .
O=S(=O)(NC(=NCc1ccccc1)C(F)(F)F)c1ccccc1 | 1 | -13 | 1 | 3 | . | .
CCCCCCn1c(N2CC(C)CC(C)C2)nc2c1c(=O)[nH]c(=O)n2C (stereo unspecified) | 0 | 11 | 5.8* | -5 | 0 | 7
CCOC(=O)CSc1nc2c(sc(=S)n2-c2c(C)cccc2C)c(=O)n1-c1ccccc1 | 1 | 12 | -1 | -2 | . | .
COc1ccccc1N(CC(=O)Nc1ccc(C)c(C)c1)S(C)(=O)=O | 0 | 5 | -1 | 1 | . | .
SMILES | FBW7 act | MITF primary | GPR151 ag | TEAD-YAP inh | GPR151 conf act | GPR119 ag
CCOc1ccc(CC(=O)Nc2ccc(-c3cn4c(n3)SCC4)cc2)cc1 | 0 | -15 | 5.1* | -6 | 0 | 5
COc1cc(NC(=O)c2coc(=O)c3ccccc23)cc(OC)c1OC | 0 | 3 | 1 | 7 | . | .
Cc1nn(C)c(Cl)c1CN1CCN(C2CCCCC2)C(CCO)C1 (stereo unspecified) | 0 | 9 | 8.9* | 8 | 0 | -1
O=C(Cc1ccc(Br)cc1)c1ccc(O)cc1O | 0 | -1 | 0 | -17 | . | .
O=C(COc1ccc(/C=C2/NC(=O)N(c3ccccc3)C2=O)cc1)Nc1ccc(F)cc1 | 0 | 15 | -1 | 3 | . | .
COc1ccc(OC)c(C2=NNC(=NCc3ccc4c(c3)OCO4)SC2)c1 | 0 | -4 | 5.6* | -5 | 1 | 10
O=S(=O)(CCN1CCc2nc(-c3cccnc3)nc(N3CCCC3)c2C1)c1ccccc1 | 0 | 5 | 8.4* | 11 | -1 | -16
CS(=O)(=O)N(CC(=O)NCc1ccccc1)c1cccc(Cl)c1 | 1 | 16 | 6.1* | 6 | -1 | -4
Nc1cccc(-c2cnc3ccc(NC4CCOCC4)nn23)c1 | 0 | 4 | 0 | 4 | . | .
Cc1ccc(C(=O)COC(=O)C(C)N2C(=O)C3C4CCC(C4)C3C2=O)cc1 (stereo unspecified) | 0 | 36 | 5.4* | -16 | -1 | -13
COCc1c(C(=O)N/N=C\c2ccccc2OC)nnn1-c1nonc1N | 0 | 12 | 5.1* | 1 | -1 | -6
CCOC(=O)c1c(C)oc2ccc(NS(=O)(=O)c3ccc(Cl)cc3)cc12 | 0 | 3 | 0 | 11 | . | .
O=C1/C(=C/c2ccc(-c3ccc(Br)cc3)o2)C=C(c2ccccc2)N1c1ccccc1O | 0 | -2 | 2 | -6 | . | .
Cc1nc(N2CCOCC2)c2oc3ccccc3c2n1 | 0 | 14 | 7.4* | -3 | 0 | 3
Cc1cccc(/C=N/NC(=O)c2ccc(F)cc2)n1 | 0 | 1 | 1 | -30 | . | .
COc1cccc(/C=N\NC(=O)C2C(=O)NCC2c2ccccc2)c1OC (stereo unspecified) | 0 | -13 | 0 | 3 | . | .
CCCNc1nc(Nc2ccncn2)nc2c1ncn2C1CCCCC1 | 0 | 10 | 4.9* | -48 | 0 | 13
CCOC(=O)c1ccc(NC(=O)CSc2n[nH]c(CC(C)C)n2)cc1 | 0 | 5 | 0 | -13 | . | .
c1cncc(-c2noc(C34CC5CC(CC(C5)C3)C4)n2)c1 | 0 | -10 | 6.9* | -3 | 2 | 0
c1ccc(Oc2ccc(Nc3nc(N4CCOCC4)nc4c3ncn4-c3ccsc3)cc2)cc1 | 0 | 6 | 0 | -6 | . | .
O=C(COc1ccccc1Cl)Nc1ccc(N2CCN(C(=O)c3ccco3)CC2)cc1 | 0 | 2 | 9.9* | 13 | 0 | 7
S=C1NC2(CCCCC2)NN1c1ccccc1 | 0 | 13 | 6.6* | 4 | 0 | -10
CC(C)[C@H](NC(=O)c1ccccc1F)C(=O)Nc1ccc2c(c1)OCO2 | 0 | -6 | 0 | -6 | . | .
